Compounds with a hit are over-represented: about 7.6% of the library has one in this group of screens.
TSHR ag = agonists of human thyroid stimulating hormone receptor; P16473; HEK293-CNG-TSHR cells (CNG channel as cAMP sensor), membrane potential dye, cAMP; Potency, µM (series often up to 57.1 µM), without a hit: at the highest dose activation, hits mostly activators; actives 0.48% (n = 73,000); AID 926; active = well fitted activation curve with a large enough effect in the main read-out, with a control signal flat, not every such curve was filed as active; inconclusive = small, poorly fitted or top-dose-only effect, or a change in a side signal; inactive = no such curve, though single readings can be large or run the other way; % of control where 0% means no effect;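 also: the control signal comes from parental cells without the receptor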
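HEK 293 cells stably expressing TSHR and a cAMP-gated CNG channel; parental CNG-only cells as counterscreen. Cells preloaded 60 min with membrane potential dye plus 100 uM RO 20-1724, then compound 30 min; fluorescence read at 590 nm.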
Tau fil binding = binders of human tau filaments; recombinant tau filaments, thioflavin S fluorescence, 15 h; filaments grown with octadecylsulfate alongside compound; Potency, µM (highest dose often 57.1 µM), for inactives: at the highest dose activity change, negative = inhibition; actives 2% (n = 71,000); AID 596;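 also: % is scaled to controls: 0 for no effect and ±100 for the full control effect; actives lower thioflavin S fluorescence by blocking filaments or displacing dye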
Target sequence (P10636 whole entry, looked up): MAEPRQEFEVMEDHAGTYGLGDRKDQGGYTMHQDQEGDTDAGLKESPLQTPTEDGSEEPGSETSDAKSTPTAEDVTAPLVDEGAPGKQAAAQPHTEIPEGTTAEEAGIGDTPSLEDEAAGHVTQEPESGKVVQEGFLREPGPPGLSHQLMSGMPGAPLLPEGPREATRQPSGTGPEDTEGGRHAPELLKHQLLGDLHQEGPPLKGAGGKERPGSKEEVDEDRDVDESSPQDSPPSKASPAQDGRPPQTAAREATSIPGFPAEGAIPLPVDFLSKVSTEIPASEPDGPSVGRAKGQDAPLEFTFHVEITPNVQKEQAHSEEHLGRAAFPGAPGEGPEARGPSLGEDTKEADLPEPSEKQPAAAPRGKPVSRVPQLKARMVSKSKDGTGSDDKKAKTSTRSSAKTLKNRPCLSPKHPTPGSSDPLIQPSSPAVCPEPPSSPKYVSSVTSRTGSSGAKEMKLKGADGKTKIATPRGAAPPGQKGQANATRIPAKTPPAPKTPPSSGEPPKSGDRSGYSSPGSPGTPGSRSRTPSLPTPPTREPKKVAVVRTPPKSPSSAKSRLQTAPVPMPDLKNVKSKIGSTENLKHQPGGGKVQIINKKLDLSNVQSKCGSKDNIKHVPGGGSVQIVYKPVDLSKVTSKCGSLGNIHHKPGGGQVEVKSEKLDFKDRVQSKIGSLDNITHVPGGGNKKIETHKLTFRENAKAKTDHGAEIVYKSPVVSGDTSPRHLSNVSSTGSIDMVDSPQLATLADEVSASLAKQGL
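Read-out: ThS fluorescence, 450 nm excitation/510 nm emission; lower signal marks blocked filament formation or displaced dye. Tau at 1 uM with 30 uM ODS, 10 uM ThS, 5 mM DTT, 100 mM NaCl, 10 mM HEPES pH 7.4; 15 h, 37 C.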
ERK AVP inh = inhibitors of vasopressin-stimulated ERK signaling pathway; HEK293-V1b, vasopressin-stimulated pERK AlphaScreen; Potency, µM (series often up to 57.5 µM), without a hit: top-dose activity, negative = inhibition, usual class: inhibitors; actives 0.99% (n = 72,000); also: % is scaled to controls: 0 for no effect and ±100 for the full control effect; nearly all actives have a fitted effect of over 55% in size
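qHTS, compounds titrated on V1b-expressing HEK293 cells. Preincubation 30 min at 37C, vasopressin 25 nM for 5 min, lysis 10 min, bead incubation 5 hr at room temperature.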
CRE-bla Fsk = alters forskolin-stimulated CRE reporter signaling in CHO cells; Potency, µM (doses to about 38.2 µM), inactives show at the highest dose activity change, negative = inhibition, most hits filed as activators; CHO CRE-bla reporter (cAMP response element driving beta-lactamase), forskolin EC10, beta-lactamase ratio; actives 2.5% (n = 71,000); active = well fitted activation curve with a large enough effect in the signal ratio, with a control signal flat, not every such curve was filed as active; inconclusive = small, poorly fitted or top-dose-only effect, or effect the other way, or a change in a side signal; the % refers to the signal ratio; also: % of control where 0% means no effect
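Using CellSensor CRE-bla CHO cells in Opti-MEM with 0.5% dialyzed FBS, compounds were titrated with EC10 NKH 477 for 3 h at 37 °C. CCF4 ratio (460/530 nm) gave %Activity; AC50 derived.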
HEK293 cAMP ctrl = parental HEK293 cAMP activation (counter-screen). parental HEK293 CNG cAMP sensor, membrane potential fluorescence. Potency, µM (highest dose often 57.1 µM), for inactives: at the highest dose activation, hits mostly activators. actives 2.5% (n = 73,000); also: % of control where 0% means no effect; nearly all actives have a fitted effect of over 55% in size
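Parental HEK 293 cells stably expressing a cAMP-gated CNG channel were loaded with membrane potential dye containing 100 uM RO 20-1724 for 60 min. Compound added for 30 min; depolarization read as fluorescence intensity at 590 nm.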
* hit, by the source's call; ? = inconclusive; nt = not tested or not shown; [ ] = dose if it differs, or a comment. Unless noted, calls follow the shape of the dose curve; as a rule, active = well fitted curve in the direction sought with a large enough effect; inconclusive = small, poorly fitted or top-dose-only effect, or another doubt; inactive = no such curve, though single readings can be large; an effect the other way counts as inactive or inconclusive. Potency is read from the fitted curve at half-maximal effect.

SMILES | TSHR ag | Tau fil binding | ERK AVP inh | CRE-bla Fsk | HEK293 cAMP ctrl
NCCCN1CCN(c2ccccc2)CC1 | 14%[11.4 µM] | 1%[11.4 µM] | -8%[11.5 µM] | -15%[7.6 µM] | 7%[11.4 µM]
CCN1C(=O)/C(=C2\C=Cc3ccccc3N2CC)OC1=S | ? | 1µM* | 16µM* | 0% | -66%
CCCC[C@@H]1C[C@H]1C(NP(=O)(c1ccccc1)c1ccccc1)c1ccc(Cl)cc1 (some centres undefined) | ? | 10% | nt | 7% | 2.5µM*
CN1C[C@@H](CS(=O)(=O)N(C)C)C[C@H]2c3cccc4c3c(cn4C)C[C@@H]21 | 4% | 10% | -8% | 5% | 11%
Cc1nn(Cc2ccccc2Cl)c(Cl)c1C(=O)OCC(=O)NCc1ccco1 | ? | 23% | 4% | -1% | 25µM*
C=CC(=O)OCC(CO)(COC(=O)C=C)COC(=O)C=C | -2% | 2% | 16µM* | ? | -16%
CC(=O)N1C[C@@H]2C[C@H](C1)c1cccc(=O)n1C2 | 3% | -26% | nt | -11% | 1%
c1ccc(-c2ccccc2)cc1 | 2% | 20% | 10% | -10% | 4%
COCCCNC(=O)c1c(NC(=O)c2ccco2)n(Cc2ccccc2)c2nc3ccccc3nc12 | 11% | 49% | 31% | ? | 18%
COc1ccc(N2CCN(CCCN)CC2)cc1 | -5% | 20µM* | -19% | -8% | -6%
CCCN1CC[C@@H]2c3cc(O)ccc3CC[C@H]21 | ? | -10% | 3% | -3% | ?
c1ccc(N=Nc2ccccc2)cc1 | 1% | -3% | -14% | 1% | -8%
O=C(c1cc2cc3ccc(Cl)cc3nc2o1)N1CCC2(CC1)OCCO2 | 2% | 2% | 5% | 3.2µM* | -1%
C=C(C)[C@H]1[C@H]2OC(=O)[C@@H]1[C@]1(O)C[C@H]3O[C@]34C(=O)O[C@H]2[C@]14C | -2% | 32µM* | nt | -9% | 6%
COCCOC(=O)c1c(N)n(Cc2ccc(OC)cc2)c2nc3ccccc3nc12 | 3% | 3% | -18% | 10µM* | 27%
CCNC(=O)[C@@H]1O[C@@H](n2cnc3c(N)ncnc32)[C@H](O)[C@H]1O | ? | ? | ? | ? | 0.16µM*
CC[N+](CC)(CCCNC1=CC(=O)C(NCCC[N+](CC)(CC)Cc2ccccc2)=CC1=O)Cc1ccccc1 | 0% | 32µM* | 8% | -12% | 2%
CCN1C[C@@]2(C)CC[C@H](O)[C@@]34[C@@H]5C[C@H]6[C@H](O)[C@@H]5[C@](O)(C[C@@H]6OC)[C@H](C[C@@H]23)[C@H]14 | 1% | ? | nt | ? | 1%
CC1(C)CN=C(NCc2ccccc2Cl)S1 | ? | 25µM* | -7% | 13% | ?
Cc1nn(CCC#N)c2c1P(=S)(N1CCCC1)OC(c1ccc(F)cc1)=N2 (centres undefined) | 16µM* | -5% | 20% | -6% | 27%
Nc1nc(N)c2nc(CNc3ccc(C(=O)N[C@H](CCC(=O)O)C(=O)O)cc3)cnc2n1 | 1% | 24% | 9% | ? | 13%
O=Nc1ccc(Nc2ccccc2)cc1 | ? | 32µM* | -18% | ? | -21%
CC(C)[C@@]1(NC(=O)[C@@H]2C=C3c4cccc5[nH]cc(c45)C[C@@H]3N(C)C2)O[C@]2(O)[C@H]3CCCN3C(=O)[C@H](Cc3ccccc3)N2C1=O | -6% | 434% | nt | 17% | -11%
Nc1ccnn1C1CCNCC1 | -5% | 25µM* | 32% | 0% | 2%
COc1cc2cc(c1Cl)N(C)C(=O)C[C@H](OC(=O)C(C)C)[C@]1(C)O[C@@H]1[C@@H](C)[C@H]1C[C@](O)(NC(=O)O1)[C@@H](OC)/C=C\C=C(\C)C2 | ? | 10%[11.4 µM] | -16%[11.5 µM] | 0.016µM* | 1µM*

Screening results as filed in PubChem BioAssay.
